Laboratory results: PubChem BioAssay (NCI)
About 79,000 compounds went through this panel and 15% of them were active in at least one assay; those are over-represented in the sample as a whole. Activity calls are given as the source filed them. Rule as the data show it: active = growth inhibition above about 70%; inactive = the rest.

Columns and labels:
[1] = NCI Yeast Anticancer Drug Screen. Data for the rad52 strain (AID 147);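 also: 0% = growth of vehicle-treated control cultures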; details: S. cerevisiae rad52 mutant growth inhibition, hits give high values
Outline: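 Here a repair-compromised yeast strain receives each compound; its growth is then quantified and normalised to vehicle-only controls.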

[2] = NCI Yeast Anticancer Drug Screen. Data for the wt1 strain (AID 149);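 also: 0% = growth of vehicle-treated wt1 cultures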; details: S. cerevisiae wt1 strain (SPY 50644) growth inhibition, hits give high values
Outline: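 Measured: growth of wt1 yeast under compound versus vehicle treatment, reported as inhibition.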

[3] = NCI Yeast Anticancer Drug Screen. Data for the mgt1 strain (AID 153); details: S. cerevisiae mgt1 mutant growth inhibition, hits give high values
Outline: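 Measured: inhibition of mgt1 yeast growth by compound, normalized to vehicle-treated cultures.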

[4] = NCI Yeast Anticancer Drug Screen. Data for the rad50 strain (AID 155);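 also: 0% = growth of vehicle-only cultures of the same strain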; details: S. cerevisiae rad50 strain growth inhibition, hits give high values
Outline: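 Growth of the mutant yeast was measured after compound exposure and referenced to vehicle-treated cultures.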

[5] = NCI Yeast Anticancer Drug Screen. Data for the mec2-1 strain (AID 157); details: S. cerevisiae mec2-1 strain, hits give high values
Outline: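 Using mec2-1 yeast: add compound, measure growth, express inhibition versus vehicle-treated cultures.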

[6] = NCI Yeast Anticancer Drug Screen. Data for the rad14 strain (AID 159);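 also: 0% = growth of vehicle-treated control cultures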; details: S. cerevisiae rad14 strain growth inhibition, hits give high values
Outline: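 Here, inhibition of yeast growth was measured after compound exposure, using a strain with a genetic defect in DNA damage repair and vehicle-treated cultures as the reference.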

[7] = NCI Yeast Anticancer Drug Screen. Data for the sgs1 mgt1 strain (AID 161);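 also: 0% = growth of cultures given vehicle only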; details: S. cerevisiae sgs1 mgt1 strain, hits give high values
Outline: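 Percent growth inhibition was derived by comparing compound-exposed mutant yeast with vehicle-exposed cultures. The strain carries alterations in DNA damage repair.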

[8] = NCI Yeast Anticancer Drug Screen. Data for the CLN2oe strain (AID 163);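 also: 0% = growth of vehicle-only control cultures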; details: S. cerevisiae CLN2oe strain, hits give high values
Outline: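 Whole-cell yeast growth assay. A strain engineered for altered cell-cycle control received compound, and inhibition relative to vehicle-treated cultures was recorded.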

[9] = NCI Yeast Anticancer Drug Screen. Data for the cln2 rad14 strain (AID 165);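 also: 0% = growth equal to vehicle treated cultures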; details: S. cerevisiae cln2 rad14 strain, hits give high values
Outline: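 Yeast strain cln2 rad14, bearing defects in cell cycle control and DNA repair, serves as the test system; values reflect growth inhibition compared with vehicle.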

[10] = NCI Yeast Anticancer Drug Screen. Data for the bub3 strain (AID 167); details: S. cerevisiae bub3 mutant strain, hits give high values
Outline: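 Whole-cell yeast assay. The mutant strain was incubated with compounds, and growth inhibition was determined by comparison with vehicle-treated cells.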

[11] = NCI Yeast Anticancer Drug Screen. Data for the wt2 strain (AID 169);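 also: 0% = growth of vehicle-treated yeast cultures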; details: S. cerevisiae wt2 strain growth inhibition, hits give high values
Outline: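 Treated yeast vs. vehicle-treated yeast: growth inhibition determined.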

[12] = at 5.0 µM (retest, dose inferred, filed as 0.5)
[13] = at 50.0 µM (retest, dose inferred, filed as 5.0)

Measured: growth inhibition

O=C(c1ccccc1)C1C(c2ccccc2[N+](=O)[O-])N1C1CCCCC1 (stereo not given)
inactive: [1]; at 1.2 µM -1% | [1]; at 3.7 µM 7% | [1]; at 11.0 µM 30% | [2]; at 1.2 µM -1% | [2]; at 3.7 µM 1% | [2]; at 11.0 µM 8% | [2]; at 33.0 µM 41% | [3]; at 1.2 µM 1% | [3]; at 3.7 µM 2% | [3]; at 11.0 µM 10% | [3]; at 33.0 µM 52% | [4]; at 1.2 µM 2% | [4]; at 3.7 µM 3% | [4]; [12] -2% | [4]; at 11.0 µM 28% | [5]; at 1.2 µM 4% | [5]; at 3.7 µM 10% | [5]; [12] 1% | [5]; at 11.0 µM 23% | [5]; at 33.0 µM 66% | [5]; [13] 58% | [6]; at 1.2 µM -1% | [6]; at 3.7 µM 3% | [6]; at 11.0 µM 7% | [6]; at 33.0 µM 13% | [6]; at 100.0 µM 64% | [7]; [12] 15% | [8]; at 1.2 µM -4% | [8]; at 3.7 µM -2% | [8]; at 11.0 µM 3% | [8]; at 33.0 µM 38% | [9]; [12] -18% | [9]; [13] 13% | [10]; at 1.2 µM -11% | [10]; at 3.7 µM -2% | [10]; [12] -4% | [10]; at 11.0 µM -14% | [11]; at 1.2 µM 1% | [11]; at 3.7 µM 3% | [11]; at 11.0 µM 11% | [11]; at 33.0 µM 62%
active: [1]; at 33.0 µM 80% | [1]; at 100.0 µM 89% | [2]; at 100.0 µM 80% | [3]; at 100.0 µM 83% | [4]; at 33.0 µM 71% | [4]; [13] 72% | [4]; at 50.0 µM 96.9% | [4]; at 100.0 µM 84% | [5]; at 50.0 µM 94.7% | [5]; at 100.0 µM 88% | [7]; [13] 75% | [7]; at 50.0 µM 93.6% | [8]; at 100.0 µM 78% | [9]; at 50.0 µM 83.2% | [10]; at 33.0 µM 70% | [10]; [13] 72% | [10]; at 50.0 µM 95% | [10]; at 100.0 µM 87% | [11]; at 100.0 µM 84%
